ATXN2 expr inh = reduces ATXN2 reporter expression in HEK-293 cells; HEK-293 ATXN2-luciferase reporter, luminescence, 24 h; Potency, µM (series often up to 57 µM), inactives show at the top dose activity change, negative = inhibition, most hits filed as inhibitors; 360,000 compounds, 0.72% hits; AID 1745845; note: % is set by controls: 0 for no effect and ±100 for the full control effect; nearly all actives have a fitted effect of over 55% in size
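ATXN2-luciferase reporter cells (luciferase flanked by upstream and downstream ATXN2 gene portions) were treated 24 h at 37 °C with compounds at up to 57 uM. SteadyGlo luminescence gave expression; GF-AFC fluorescence gave viability.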
TDP1 cell CPT = growth inhibition of DT40 Tdp1-/-;hTDP1 cells with camptothecin (screen for TDP1 inhibitors) | 420,000 compounds, 12% hits | Potency, µM (titrated, usually from 46.2 µM), for inactives: at the top dose activity change, negative = growth inhibition, hits mostly inhibitors | chicken DT40 Tdp1-/-;hTDP1 cells + 20 nM CPT, ATP luminescence, 48 h; note: % is set by controls: 0 for no effect and ±100 for the full control effect; nearly all actives have a fitted effect of over 55% in size
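Chicken DT40 Tdp1-/- cells complemented with human TDP1, 400 cells/well, exposed to compounds plus 20 nM camptothecin for at least 48 h at 37 C; viability read as ATP content by CellTiter-Glo luminescence.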
HepG2 tox = kills HepG2 cells in TGF-b inhibitor counter-screen. HepG2 CAGA-GFP viability, ATP luminescence, 18 h. Potency, µM (series often up to 46.1 µM), for inactives: top-dose activity change, negative = cytotoxicity, actives largely listed as cytotoxic. 410,000 compounds, 0.76% hits. AID 588856
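HepG2 CAGA-GFP cells (1000/well, DMEM with 1% FBS) received compound, then TGF-beta at 500 pg/mL final, and were incubated 18 hours at 37 degrees C. Viability was read by CellTiter-Glo luminescence. Media-only wells were set as complete cell-killing and DMSO as no toxicity.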
ATXN viability = reduces viability in counter-screen for ATXN expression inhibitors; Potency, µM (top dose mostly 56.7 µM), usual class: cytotoxic; S2 cells (HEK-293 line with an ATXN2-luciferase reporter) viability, CellTiter-Fluor protease fluorescence, 24 h; 400,000 compounds, 0.49% hits; note: nearly all actives have a fitted effect of over 40% in size
DT40 TDP1 no CPT = qHTS for Inhibitors of human tyrosyl-DNA phosphodiesterase 1 (TDP1): qHTS in cells in absence of CPT; DT40 Tdp1-/- hTDP1 cells, no CPT, ATP luminescence, 48 h; Potency, µM (titrated, usually from 46.2 µM), without a hit: top-dose activity change, negative = growth inhibition, most hits filed as inhibitors; 420,000 compounds, 15% hits; AID 686978, 2013; note: % is set by controls: 0 for no effect and ±100 for the full control effect; nearly all actives have a fitted effect of over 55% in size
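No-CPT arm: Tdp1-/-;hTDP1 DT40 cells (400/well) plus compounds, incubated ≥48 hr at 37 °C. Readout CellTiter-Glo luminescence.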
TGFb SMAD3 inh = blocks TGF-b signaling. HepG2 CAGA-GFP TGF-b/SMAD3 reporter, GFP fluorescence, 18 h; TGF-beta stimulated, 500 pg/mL final. Potency, µM (doses to about 46.1 µM), inactives show at the top dose activity, negative = inhibition, hits mostly inhibitors. 410,000 compounds, 1.2% hits; note: % is set by controls: 0 for no effect and ±100 for the full control effect; nearly all actives have a fitted effect of over 65% in size
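HEPG2 CAGA-GFP reporter cells (1000/well, DMEM with 1% FBS) received compounds, then recombinant TGF-beta at 500 pg/mL final for 18 hours at 37 degrees C. Per-cell GFP summed per well was normalised to unstimulated and stimulated DMSO controls before curve fitting.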
Starred values were filed as active, the others as inactive; i = inactive; ? = inconclusive; . = not tested or not shown; ! = not active in a repeat; [ ] = another dose, or the depositor's remark. Only some compounds are listed: those with a hit (about 17% of all), similar ones and a draw of the others. Calls come from the whole dose curve; as a rule, active = well fitted curve in the direction sought with a large enough effect; inconclusive = small, poorly fitted or top-dose-only effect, or another doubt; inactive = no such curve, though single readings can be large; an effect the other way counts as inactive or inconclusive. Potency is the fitted concentration of half-maximal effect.

SMILES	ATXN2 expr inh	TDP1 cell CPT	HepG2 tox	ATXN viability	DT40 TDP1 no CPT	TGFb SMAD3 inh
Cc1ccc(F)c(N=Cc2c(O)c3ccccc3oc2=O)c1	.	-1%	24%	i	-30%	-4%
Cc1nnc2c(Nc3cccc(O)c3)nc3ccccc3n12	21%	?	-10%	i	?	-6%
O=C(c1cnn2c(C(F)F)cc(-c3ccccc3)nc12)N1CCOCC1	.	-23%	-18%	.	8%	0%
Cn1c(=O)n(CCO)c(=O)c2c1nc(Br)n2Cc1ccccc1	.	-23%	7%	?	?	-3%
COc1cc(C(=O)N2CCc3c([nH]c4ccccc34)C2c2ccccc2)cc(OC)c1OC (stereo unspecified)	.	7.3µM*	-12%	.	6.5µM*	?
Cc1ccc(Nc2nc(N)nc(N)c2N=O)cc1Cl	.	10µM*	.	.	13µM*	.
O=C(NCC(c1cccnc1)N1CCc2ccccc2C1)C(=O)Nc1ccc(F)cc1F (stereo unspecified)	.	15µM*	-29%	.	18µM*	?
COc1ccc(Cl)cc1NC(=O)CSC1=Nc2ccccc2C2=NC(CC(=O)NCc3cccs3)C(=O)N12 (stereo unspecified)	-31%	?	-38%	?	23µM*	-24%
COc1cccc2sc3cc(C#CC4(O)CCCCC4)ccc3c(=O)c12	?	7.3µM*	7.1µM*	?	?	7.1µM*
CCSc1nnc(Nc2ccccc2)s1	57%	-7%	9%	i	-22%	-4%
O=C(NC1CCCCC1)C(c1ccncc1)N(Cc1ccccc1)C(=O)c1ccc(-c2ccccc2)[nH]1 (stereo unspecified)	-36%	16µM*	-13%	?	?	?
COc1ccc(OCCn2c(CCNC(=O)C3CCCCC3)nc3ccccc32)cc1	.	?	-21%	.	13µM*	-2%
NS(=O)(=O)c1cccc(NC(=O)COC(=O)/C(=C/c2cccs2)c2cccs2)c1	2%	?	-10%	i	23µM*	0%
COc1ccc(C(=O)CSc2nc(C)cc(C)c2C(=O)Nc2ccccc2C)cc1	8%	?	-2%	i	15µM*	-28%
CCCOc1ccc(C2c3c(oc4ccccc4c3=O)C(=O)N2c2nc(C)c(C(=O)OCC)s2)cc1 (stereo unspecified)	12%	8%	5%	i	-20%	15%
Cc1ccc(S(=O)(=O)N2CCCN(C(C)c3nc4ccccc4c(=O)[nH]3)CC2)cc1 (stereo unspecified)	.	?	-41%	i	?	14µM*
COc1ccccc1NC(=O)Nc1nc(CC(=O)N2CCN(c3ccccc3F)CC2)cs1	?	?	-5%	?	18µM*	-1%
O=C1/C(=N\S(=O)(=O)c2cccs2)C([n+]2ccc(CCCc3ccccc3)cc2)=C([O-])c2ccccc21	-19%	-12%	-105%	i	-29%	16µM*
CC(NC(=O)c1ccccc1)C(=O)NNC(=O)c1ccccc1Cl (stereo unspecified)	.	-2%	4%	?	4%	-3%
Cc1ncc2c(c1CNS(=O)(=O)c1cccs1)CCN(C(=O)/C=C/c1cc(F)cc(F)c1)C2	.	-6%[9.04 µM]	.	i	23µM*	.
CCCNC(=O)C1(C)CCN(C(=O)Cc2ccc(OC)c(OC)c2)C1 (stereo unspecified)	12%	13%	-3%	i	5%	2%
COc1ccc(NS(=O)(=O)c2cc(NC(=O)CCc3ccccc3)ccc2N2CCOCC2)cc1	-16%	?	-5%	?	-22%	4%
O=c1[nH][nH]c2c1C(c1ccc(Cl)c(Cl)c1)OC(CCc1ccccc1)C2 (stereo unspecified)	18%	2%	.	i	-28%	.
CCNc1c([N+](=O)[O-])c(=O)oc2ccccc12	0%	17%	4%	?	12%	-4%
C=C(C)c1cccc(C(C)(C)NC(=O)N2CCCCC2CC)c1 (stereo unspecified)	2%	?	-7%	i	?	-5%
SMILES	ATXN2 expr inh	TDP1 cell CPT	HepG2 tox	ATXN viability	DT40 TDP1 no CPT	TGFb SMAD3 inh
CC1CCCC(NCC(O)COC(c2ccc(F)cc2)c2ccc(F)cc2)C1C (stereo unspecified)	?	5.2µM*	22µM*	?	2.6µM*	?
O=C(OC1CC2CC1[C@H]1CCCCN1C2=O)N1CCN(c2ccccc2)CC1 (stereo partly specified)	0%	2%	.	i	?	.
COc1ccc2c(c1)C(=O)[C@@H](O)[C@H](c1ccc(OC)c(Br)c1)O2	-14%	21µM*	-26%	i	?	?
O=C(CSc1nnc(-c2ccccc2Br)n1-c1ccccc1)c1ccc(F)cc1	-16%	.	-31%	i	.	-14%
NNc1ccccc1C(F)(F)F	55%	4%	-2%	i	9%	2%
Cc1c(C(=O)N(Cc2ccccc2F)C2CCS(=O)(=O)C2)oc2ccc(F)cc12 (stereo unspecified)	.	16µM*	-30%	.	21µM*	-1%
NC(=O)Cn1cc(C(=O)C(=O)N2CCOCC2)c2ccccc21	25%	0%	-3%	i	0%	-13%
COCCNC(=O)CSc1c2c(nc3ccc(Cl)cc13)CCCC2	.	16µM*	-47%	?	?	-15%
Cc1cccc(CCNC(=O)c2ccc3c(c2)N(Cc2ccccc2F)C(=O)c2ccccc2S3)c1	.	-39%	-8%	.	?	0%
Nc1ccn([C@@H]2O[C@H](CNCc3cnc(N4CCOCC4)s3)[C@@H](O)[C@H]2O)c(=O)n1	0%	0%	0%	i	?	14%
CC(Sc1nnc(NCc2ccccc2)s1)C(=O)Nc1ccc2c(c1)C(=O)c1ccccc1C2=O (stereo unspecified)	26%	?	-3%	i	18µM*	-15%
Cc1cc(N/N=C/c2ccccc2)nc(NCc2ccccc2)n1	22%	4.6µM*	-20%	i	2.6µM*	?
O=C(Nc1nc(-c2ccccc2)cs1)c1ccc(N2CCOCC2)c([N+](=O)[O-])c1	13µM*	15µM*	-24%	?	8.2µM*	-16%
O=C(C1CCC1)N1CCN(c2ccc(Cl)cc2)CC1	14%	-7%	-10%	i	?	-10%
CN(C)S(=O)(=O)c1cccc(C(=O)Nc2ccccc2N2CCCCC2)c1	-18%	?	-1%	i	?	-24%
COc1ccc(S(=O)(=O)Nc2ccc3c(c2)OCO3)cc1	-1%	-27%	-8%	i	?	-15%
Cc1c(C(=O)Nc2cc(F)ccc2F)sc2nc(-c3ccc(F)cc3)cn12	.	?	1%	.	?	-1%
COC(=O)c1ccccc1NC(=O)Cn1c(=O)n(-c2ccc(C)cc2)c(=O)c2ccccc21	.	0.82µM*	-3%	.	0.92µM*	-35%

Screens (PubChem BioAssay)
